Each structure is given as a SMILES string. Where “and” joins values, the source holds several entries; their conditions need not be identical. Equal entries are not always repeated. Among all 16,000 compounds or so, about 2,600 (16%) were called active. Another 20% or so got no clear call; they are omitted. Not all results are given here. Unmarked numbers belong to inactive results. The call rests on the fitted dose curve; in most records, active means well fitted curve in the direction sought with a large enough effect; inconclusive means small, poorly fitted or top-dose-only effect, or effect the other way; inactive means no such curve, though single readings can be large or run the other way.
On the % scale 0 is the no-effect control and ±100 the full control effect.

The target in this assay is Cytochrome P450 2D6 (Homo sapiens) (UniProt P10635). The assay can be described thus: Cytochrome panel assay with activity outcomes. As to conditions: recombinant CYP, pro-luciferin dealkylation, luminescence, p450-cyp2d6; series mostly up to 57.1 µM.
Sequence of Cytochrome P450 2D6 (Homo sapiens) (P10635 whole entry, looked up): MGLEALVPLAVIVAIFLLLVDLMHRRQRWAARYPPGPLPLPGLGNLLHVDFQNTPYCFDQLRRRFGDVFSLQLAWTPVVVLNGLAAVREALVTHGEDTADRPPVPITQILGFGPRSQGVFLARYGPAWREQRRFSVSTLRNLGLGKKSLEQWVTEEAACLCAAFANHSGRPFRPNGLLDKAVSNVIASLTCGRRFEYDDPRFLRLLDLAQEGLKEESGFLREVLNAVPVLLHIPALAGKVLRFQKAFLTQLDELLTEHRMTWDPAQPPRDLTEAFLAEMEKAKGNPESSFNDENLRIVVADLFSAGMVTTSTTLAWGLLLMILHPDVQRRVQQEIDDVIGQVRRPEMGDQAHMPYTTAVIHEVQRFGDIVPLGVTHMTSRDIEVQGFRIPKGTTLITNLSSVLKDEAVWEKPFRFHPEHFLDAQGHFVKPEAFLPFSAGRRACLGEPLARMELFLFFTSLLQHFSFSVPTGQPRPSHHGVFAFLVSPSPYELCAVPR
In the case of `CCOc1ccc(-c2nn(-c3ccccc3)cc2/C=C2\SC(N)=NC2=O)cc1C`, the AC50 (commonly the midpoint of the concentration-response curve, whichever way the signal moves) was “inactive”.
Still for that read-out and setting: next, `CC(=O)Nc1ccc(NC2=Nc3ccccc3N3C2=Nc2c(c(C)nn2-c2ccccc2)C3c2ccccc2)cc1` (stereo not given): “inactive”; `N[C@](CC1c2ccccc2Oc2ccccc21)(C(=O)O)[C@@H]1C[C@@H]1C(=O)O`: “inactive”; `CCN(CCCNC(=O)CC(C(=O)N1CCc2ccccc21)n1ccnc1)c1ccccc1` (stereo not given): 3.98 µM (active).
In the case of `CNCCCC1c2ccccc2C=Cc2ccccc21`, the AC50 is 15.8 µM (active) and 3.98 µM (active).
For `O=C(O)c1ccccc1NCn1c(=S)sc2ccccc21`, the activity, negative = inhibition is -8.67% [at 11.4 µM].
The same measure, in the same setting: next, `CCN[C@@H]1C[C@H](C)S(=O)(=O)c2sc(S(N)(=O)=O)cc21`: 1.58% [at 25.6 µM].
Take `CCCNC(=O)c1c(C)cc(=O)oc1C`: the AC50 entry was “inactive”.
Still for that read-out and setting: next, `NS(=O)(=O)Cc1noc2ccccc12`: “inactive”; `COC(=O)CCSc1cc([N+](=O)[O-])cc2c1c(C1OCCS1)nn2-c1ccccc1` (stereo not given): 12.6 µM (active).
The same measure, in the same setting: next, `Cc1sc2c(c1C)c(=O)n(-c1ccccc1)c1nnc(C)n21`: “inactive”; `O=S(=O)(C=C(c1ccccc1)c1ccccc1)c1ccccc1`: “inactive”.
Take `NC(=O)NC(=O)[C@H]1CCCC[C@@H]1C(=O)O`: the activity, negative = inhibition was -4.03% [at 11.4 µM].
Consider `c1ccc(C(c2ccccc2)N2CC3(CCNCC3)C2)cc1`, for which the AC50 was 2.51 µM (active).
In the case of `O=C1CCC[C@@H](C(C(=O)OCc2ccccc2)C(=O)OCc2ccccc2)C1`, the activity, negative = inhibition is -12.9% [at 11.4 µM].
Turning to `Cc1nc2cnc(Oc3ccccc3)nc2n(CCc2ccccc2)c1=O`, the AC50 entry was “inactive”.
Turning to `Cn1c([N+](=O)[O-])cnc1COC(N)=O`, the activity, negative = inhibition is 1.78% [at 25.6 µM].
On to `CC(C)[C@H](CO)Nc1nc(Nc2cc(N)cc(Cl)c2)c2ncn(C(C)C)c2n1`, for which the AC50 result is “inactive”.
The same measure, in the same setting: next, `Cc1cccc(OC(=O)CN2C(=O)C3C4CCC(C4)C3C2=O)c1C` (stereo not given): “inactive”.
On to `CO[C@@H]1COC(=O)[C@H](C)NC(=O)[C@@H](C)COC(=O)CCC[C@H]1C`, for which the activity, negative = inhibition is 8.56% [at 11.4 µM].
In the case of `NC(N)=N/N=C\c1ccc(C2CCNCC2)cc1`, the activity, negative = inhibition is -11% [at 11.4 µM].
Turning to `CC(C)CNS(=O)(=O)c1cc(C(=O)N2CC(C)OC(C)C2)c(Cl)cc1Cl` (stereo not given), the AC50 entry is “inactive”.
For `Nc1ncnc2c1ncn2[C@H]1O[C@@H](C(=O)O)[C@@H](O)[C@H]1O`, the activity, negative = inhibition was 2.66% [at 11.4 µM].
For the compound `Cc1nc2cnc(Nc3ccccc3)nc2n(Cc2cccs2)c1=O`, the AC50 entry was “inactive”.
Same read-out and setting: in the case of `O=C(Nc1ccccc1N1CCOCC1)c1cnccn1` it was “inactive”.
Regarding `CCN(CC)C(=O)c1ccc(O)c(OC)c1`, the activity, negative = inhibition is 3.15% [at 25.6 µM].
For the compound `CO/N=C\c1ccc(C(=O)N2[C@H](c3ccc(C)cc3)[C@@H](C)CC[C@H]2C(=O)OC)cc1`, the activity, negative = inhibition was 16% [at 11.4 µM].
For the compound `Cc1ccnc(NS(=O)(=O)c2ccc(N=[N+]=[N-])cc2)n1`, the activity, negative = inhibition was 10.7% [at 11.4 µM].
As to `CCn1c2ccccc2c2cc(/C=N/n3cn[nH]c3=S)ccc21`, the AC50 entry is “inactive”.
Consider `O=C1CC(c2cccs2)c2cc3c(cc2N1)OCO3` (stereo not given), for which the AC50 was 8.91 µM (active).
The same measure, in the same setting: in the case of `Cc1ccccc1-c1nc(N2CCOCC2)c2ccccc2n1` it was “inactive”; in that of `COCCNc1nc(-c2ccccc2C)nc2ccccc12`, “inactive”.
As for `C[C@@H](N=C(N)N)C(=O)O`, the activity, negative = inhibition is 9.93% [at 11.4 µM].
The same measure, in the same setting: next, `CSc1ccc(NC(=O)Nc2cc(C)ccn2)cc1`: -10.4% [at 11.4 µM].
As to `COc1cccc(-c2cc(NCc3ccccc3OC)ncn2)c1`, the AC50 is 15.8 µM (active).
On to `COc1cccc(-c2ccc3ncnc(NCc4cccs4)c3c2)c1`, for which the AC50 is 10 µM (active).
The same measure, in the same setting: in the case of `COc1ccc(NC(=O)c2ccc(-c3ccc(-c4noc(C)n4)cc3C)cc2)cc1OCCN(C)C` it was 12.6 µM (active).
In the case of `N#CCCn1nnc2ccccc21`, the AC50 result is “inactive”.
Same read-out and setting: in the case of `COC(=O)c1cc(C(=O)c2cccc(Cl)c2Cl)cn1C` it was “inactive”; in that of `CN(C)CCNC(=O)C(C(=O)c1ccc(F)cc1)n1ccccc1=O` (stereo not given), “inactive”; in that of `C#C[C@]1(O)CC[C@@H]2[C@H]3CCC4=CCCC[C@@H]4[C@@H]3CC[C@@]21C`, “inactive”.
On to `CO[C@H]1COC(=O)[C@H](Cc2ccccc2)NC(=O)C/C=C\[C@@H](C)[C@H](OC)COC(=O)C/C=C\[C@@H]1C`, for which the activity, negative = inhibition was 11.3% [at 11.4 µM].
On to `CCOC(=O)c1cnc(N(C)C)nc1SC(=N)N`, for which the activity, negative = inhibition was -3.04% [at 11.4 µM].
Regarding `CC[C@H]1C2=C3C(CC[C@H]4C(OCc5ccc(F)cc5C(F)(F)F)OC[C@](C)([C@@H]34)N(C(=O)OC(C)(C)C)C2)C2COC(=O)OCC21` (stereo not given in full), the AC50 result is “inactive”.
The same measure, in the same setting: in the case of `COc1ccc(/C=N/NC(=O)c2ccccc2)cc1CN1CCN(c2ccc(F)cc2)CC1` it was 25.1 µM (active); in that of `CC(C)c1cccc2cc3c(nc12)-c1cccc(=O)n1C3`, “inactive”.
The same measure, in the same setting: in the case of `CC(=O)CCCCn1c(=O)c2c(ncn2C)n(C)c1=O` it was “inactive”; in that of `CC(=O)Nc1cc(C(F)(F)F)ccc1Oc1cccc(Br)c1`, 10 µM (active).
For the compound `O=C(COc1ccc(Cl)cc1)NCCC1=CCCCC1`, the AC50 entry is “inactive”.
Still for that read-out and setting: next, `COc1cccc(C2=NOC(C(=O)NCc3ccccc3)C2)c1` (stereo not given): 12.6 µM (active).
On to `COc1ccc(OC)c(NC(=O)c2cc3n(n2)C(C(F)(F)F)CC(c2ccc4c(c2)OCO4)N3)c1` (stereo not given), for which the AC50 entry is “inactive”.
Same read-out and setting: in the case of `Nc1ccc(Oc2ccc3nc(-c4ccccc4)c(-c4ccc([N+](=O)[O-])cc4)nc3c2)cc1` it was “inactive”; in that of `CCCn1c(-c2ccccc2)nc2c(=O)n(C)c(=O)[nH]c21`, “inactive”; in that of `CCC(C)OC(=O)C1=C(C)NC(=O)CC1c1ccccc1OC` (stereo not given), “inactive”.
With `O=C(O)C1(Nc2ccc(Cl)cc2)CCCC1`, the activity, negative = inhibition was 7.94% [at 11.4 µM].
Consider `C[C@H]1NC(=O)NC1=O`, for which the AC50 entry was “inactive”.
Same read-out and setting: in the case of `O=C(N/N=C/c1ccco1)c1ccc(Br)o1` it was “inactive”; in that of `CN(C)c1ccc(-c2ccc3ncnc(N4CCNCC4)c3c2)cc1`, 12.6 µM (active).
As for `C[C@H](O/N=C1/[C@H]2O[C@@H]2[C@@H](O)[C@H]2[C@H]1CCn1c(=O)n(-c3ccccc3)c(=O)n12)c1cn([C@H](CO)Cc2ccccc2)nn1`, the activity, negative = inhibition was -8.19% [at 11.4 µM] and 10.1% [at 11.4 µM].
As for `COc1ccccc1-c1nc(N2CCN(C)CC2)c2ccccc2n1`, the AC50 result is “inactive”.
With `C[C@]1(OC(=O)/C=C\c2ccccc2)C[C@@H](O)[C@@]2(O)C=CO[C@@H](O[C@H]3O[C@@H](CO)[C@@H](O)[C@@H](O)[C@@H]3O)[C@H]21`, the activity, negative = inhibition is -1.82% [at 25.6 µM].
Turning to `O=S(=O)(/N=C(/Nc1ccccn1)c1ccccc1)c1ccccc1`, the AC50 entry was “inactive”.
Still for that read-out and setting: in the case of `COCCn1c(=O)c(-c2cc(F)cc(F)c2)nc2cnc(Oc3cccc(Cl)c3)nc21` it was “inactive”; in that of `COCCn1c(=S)[nH]c2cc(C(=O)NC(C)C)ccc2c1=O`, “inactive”.
Still for that read-out and setting: in the case of `O=c1c(-c2ccc(Cl)cc2)nc2cnc(N3CCNCC3)nc2n1Cc1ccc(F)cc1` it was “inactive”; in that of `Cc1nc(SCC(=O)NCCc2ccc(Cl)cc2)nc(C)c1C`, 3.55 µM (active); in that of `C[N@@+]1(Cc2ccc(Cl)c(Cl)c2)CCC[C@@H]1c1ccc[n+](Cc2ccc(Cl)c(Cl)c2)c1`, 3.16 µM (active).
Still for that read-out and setting: in the case of `CN(C)[C@@H]1C(=O)C(C(N)=O)=C(O)[C@]2(O)C(=O)C3=C(O)c4c(O)ccc(Cl)c4[C@H](O)[C@H]3C[C@@H]12` it was “inactive”; in that of `O=C(CCc1nc(-c2ccccc2)c(-c2ccccc2)o1)OCc1ccc(Cl)cc1`, “inactive”.
Turning to `CO[C@H]1COC(=O)[C@@H](CCSC)NC(=O)C/C=C\[C@@H](C)[C@H](OC)COC(=O)[C@@H](OCc2ccccc2)/C=C\[C@@H]1C`, the activity, negative = inhibition is -4.06% [at 11.4 µM].
As to `COc1ccc(CCNC(=O)c2nnn(CC(=O)Nc3ccccc3C)c2N)cc1OC`, the AC50 entry is “inactive”.
As for `COc1cccc(-c2nc(NC3CCNCC3)c3ccccc3n2)c1`, the AC50 entry was “inactive”.
In the case of `O=C(O)[C@@H]1CCCNC1`, the AC50 result was “inactive”.
On the same count and under the same terms, in the case of `C[C@H](N)C(=O)O` it was “inactive”; in that of `C=CCOc1ccc(CNC(C)(C)CO)cc1OC`, 1.41 µM (active).
On to `O=C(O)c1c2ccccc2cc2ccccc12`, for which the AC50 result was “inactive”.
With `CCc1nnc(NC(=O)CSc2nc3cc4c(cc3cc2C)OCCO4)s1`, the AC50 result is “inactive”.
The same measure, in the same setting: in the case of `Nc1c2c(=O)oc(-c3ccccc3)cc2nn1-c1ccccc1` it was 5.01 µM (active); in that of `COC(=O)c1cc(Br)c(=O)n(CCc2ccc(O)cc2)c1`, “inactive”; in that of `O=c1cc(CO)oc(CN2CCCC2)c1O`, “inactive”.
The same measure, in the same setting: next, `COc1cccc(Nc2ncc3nc(-c4cccs4)c(=O)n(Cc4cccs4)c3n2)c1`: “inactive”; `COc1ccc(Cl)cc1NC(=O)NCCCl`: “inactive”; `N#CCSc1ncnc2c1cnn2CCO`: “inactive”.
The same measure, in the same setting: next, `c1ccc(-c2c3ccccc3nc3[nH]c4ccccc4c23)cc1`: “inactive”; `CS(=O)(=O)Nc1c(O)ccc2c1CCC[C@H]2C1=NCCN1`: “inactive”; `C=CCN1CCc2c(cc(O)c(O)c2Br)[C@H](c2ccccc2)C1`: 12.6 µM (active).
In the case of `O=[N+]([O-])c1c(NCCO)cc(Sc2nc3ccccc3s2)c2nonc12`, the concentration at half-maximal activity (AC50) is 14.1 µM (active).
With `COc1ccccc1C1=NOC(COC(=O)c2ccc3ccccc3n2)C1` (stereo not given), the AC50 entry was “inactive”.
On the same count and under the same terms, next, `O=[N+]([O-])c1cccc(/C=N/Nc2cc(Cl)nc(-c3ccccc3)n2)c1`: “inactive”; `COc1ccc(-c2cc(C3CCN(c4cc(Cl)nc(N)n4)CC3)[nH]n2)cc1`: “inactive”.
For `N#C/C(=C/c1cccc(C(F)(F)F)c1)c1nc(CCN2C(=O)c3ccccc3C2=O)cs1`, the AC50 result was “inactive”.
On to `COc1cccc(NC(=O)c2oc3ccccc3c2NC(C)=O)c1`, for which the AC50 result was “inactive”.
Still for that read-out and setting: next, `CCc1cc[n+](-c2nc3ccccc3nc2C(=C=[N-])C#N)cc1`: “inactive”; `CCn1ccnc1C[C@@H]1COc2ccccc2O1`: 1.58 µM (active); `Cc1cc(N2C(=O)C(O)=C(C(=O)c3ccco3)C2c2ccc(O)cc2)no1` (stereo not given): “inactive”.

Source of the values: PubChem BioAssay AID1851 (National Center for Advancing Translational Sciences (NCATS), 2009).
